Measurements: PubChem BioAssay (Tox21)
Several values for one entry are separate records, joined by “and”; a condition that tells them apart may be missing. Identical values can stand only once. Records with an inconclusive call do not appear. Activity calls are given as the source filed them. The call rests on the fitted dose curve; in most records, active means well fitted cell-killing curve with a large enough effect in the repeat runs; inconclusive means weak or mixed curves, or effect the other way; inactive means flat fitted curve, though single readings scatter.
On the % scale 0 is the no-effect control and ±100 the full control effect; potency means the concentration at half of the fitted maximal effect.

Assay: qHTS RealTime-Glo MT Cell Viability Assay in HEK293 cells - 16 hour (AID 1224872); further: nearly all actives have a fitted effect of over 50% in size; on activity change, negative = cytotoxicity: top concentration of the series differs between compounds
Details: RealTime-Glo luminescence; series mostly up to 76.8 µM
Text: National Center for Advancing Translational Sciences [NCATS]
NIH Chemical Genomics Center [NCGC]
U.S. Environmental Protection Agency [EPA]
National Institutes of Environmental Health Sciences [NIEHS]
National Toxicology Program [NTP]
U.S. Food and Drug Administration [FDA]
Measure of cell viability is critical in the cell-base assay. Analysis of cell viability is necessary for the characterization of cell responses to cytotoxic drugs and environmental stress. A RealTime-Glo MT Cell Viability Assay to monitor cell viability in real time of continues cell culture during 40 hours of compound treatment was used to screen Tox21 10K library compounds in Hek293 cells. The RealTime-Glo MT Cell Viability Assay is a nonlytic, homogeneous, bioluminescent method to measure cell viability in real time using a simple, plate-based method. The assay involves adding NanoLuc luciferase and a cell-permeant prosubstrate to cells in culture. Viable cells reduce the proprietary prosubstrate to generate a substrate for NanoLuc luciferase. This substrate diffuses from cells into the surrounding culture medium, where it is rapidly used by the NanoLuc Enzyme to produce a luminescent signal. The signal correlates with the number of viable cells, making the assay well suited for cytotoxicity studies.
Tox21 Assay Protocol Summary:
The mixture of Hek293 cell suspension and reagents were dispensed at 600cells/6 ul/well in 1536-well tissue culture treated black solid bottom plates using a Multidrop dispenser. After the assay plates were incubated at a 37 C/5% CO2 incubator for 5 hours, 23 nL of compounds dissolved in DMSO, positive and negative controls was transferred to the assay plate by a pintool work station. The plates were incubated at 37 C for 40 hours. The luminescence intensity were measured at 0h, 8h, 16h, 24h, 32h and 40h time points using ViewLux plate reader during compound treatment.
With `O=C(c1ccccc1)C(Cl)Cl` the Potency was 34.7 µM (active).
With `CCOC(=O)C(O)(c1ccc(Cl)cc1)c1ccc(Cl)cc1` the Potency was 19.7 µM (active) and 34.7 µM (active).
In the case of `CC1COC(Cn2cncn2)(c2ccc(Oc3ccc(Cl)cc3)cc2Cl)O1` (centres undefined), the Potency is reported as 21.9 µM (active).
For `Cc1ccc2nc3sc(=O)sc3nc2c1`, the activity change, negative = cytotoxicity was 3.61% [at 15.8 µM] (inactive).
With `ClC1=C(Cl)[C@]2(Cl)[C@@H]3[C@@H](Cl)[C@H]4O[C@H]4[C@@H]3C1(Cl)C2(Cl)Cl` the Potency was 54.9 µM (active).
For `OCC(c1ccc(Cl)cc1)c1ccc(Cl)cc1`, the Potency was 30.9 µM (active).
In the case of `O=S(=O)(C(Cl)(Cl)Cl)C(Cl)(Cl)Cl`, the Potency is reported as 12.3 µM (active).
With `Cc1cc(C)c(C(=O)P(=O)(c2ccccc2)c2ccccc2)c(C)c1` the Potency was 43.6 µM (active).
In the case of `Cc1nnc2n1-c1sc(CCc3ccc(CC(C)C)cc3)cc1C(c1ccccc1Cl)=NC2C` (centres undefined), the Potency is reported as 19 µM (active).
For `Nc1ccc([N+](=O)[O-])cc1`, the Potency was 21.9 µM (active).
With `Oc1c(I)cc(I)cc1I` the Potency was “inactive”.
In the case of `O=[N+]([O-])c1c(Cl)c(Cl)cc(Cl)c1Cl`, the Potency is reported as “inactive”.
For `N#Cc1cc([N+](=O)[O-])ccc1N`, the Potency was “inactive”.
For `C[C@]12CC[C@@H](O)C[C@@H]1CC[C@@H]1[C@@H]2CC[C@]2(C)C(=O)CC[C@@H]12`, the Potency was 38.9 µM (active).
For `CN1CSC(=S)N(C)C1`, the Potency was 15.4 µM (active).
With `Cc1cc(C(C)(C)c2ccc(O)c(C)c2)ccc1O` the Potency was 20.8 µM (active).
In the case of `Cc1ccc(N(SC(F)(Cl)Cl)S(=O)(=O)N(C)C)cc1`, the Potency is reported as 5.49 µM (active).
With `O=C1C(I)=CC(=C(c2cc(I)c(O)c(I)c2)c2ccccc2C(=O)O)C=C1I` the Potency was “inactive”.
In the case of `CCN(CC)C(=O)Cl`, the Potency is reported as “inactive”.
